The panel holds about 83,000 compounds, 20% with a hit somewhere; the sample as a whole holds those more often.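 Negative percent growth values reflect cell death: -40 means 40% of the cells present at the start died, and -100 means all died.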 A number with no mark means an inactive call. Active and inactive are the calls of the source. How the source made its calls: active means growth percent below 10; inactive means the rest.

The assay relates to HL-60(TB) leukemia. Kind of assay: NCI-60 one-dose screen, 48 h (100 = growth as untreated, 0 = no growth, -100 = all killed). Particulars: 10 µM unless noted.
`Cc1ccc(NC(=O)C(Cl)Cl)cc1`: the growth is -48.8% (active).
As to `CCOC(=O)CCN(c1c(Cl)ssc1=O)C(C)C`, the growth was 101%.
For `O=S(=O)(NCCCNc1cc(-c2cn(-c3ccccc3)nc2-c2cccc(O)c2)ccn1)c1cccc(F)c1` the value was 39.1%; for `COc1ccc(Nc2ncc(Br)c(NCCCNC(=O)C3CCC3)n2)cc1`, -12.8% (active).
For `O=c1cc(-c2ccccc2)nc(SCc2nc3cc(Cl)c(Cl)cc3[nH]2)[nH]1` the value was 101%; for `CC(=O)Nc1sc2c(c1-c1nc3ccccc3s1)CNC2`, 28.4%; for `C[n+]1c2ccccc2nc2c(N)cc(N)cc21`, 74.7%.
Under `O=C(COc1cccc(/C=C2\Cc3ccccc3C2=O)c1)c1ccc(Cl)cc1` stands 94.2%; under `N#Cc1nc(C#N)c(Sc2ccccc2)c(Sc2ccccc2)c1Sc1ccccc1`, -37.2% (active).
Take `O=C(Nc1ccc(Br)cc1F)c1cc(I)ccc1O`: the growth is -33.3% (active).
As to `CCC1=C(c2ccc(OC)cc2)C(C)(C)Oc2c1ccc(O)c2CN1CCCC1`, the growth is -25.4% (active).
With `COc1ccc(/C=C(\C#N)n2nc3cccc(F)c3n2)cc1`, the growth is 82%.
Regarding `O=C(Nc1nc2ccc(C(F)(F)F)cc2s1)c1cc(Cl)ccc1O`, the growth is -54.4% (active).
For `COc1nc(/C=C\Nc2ccc3c(c2)OCCOCCOCCOCCO3)nc(OC)n1` the value was 65.4%; for `CC(=O)c1cc(Cl)ccc1O`, 103%.
For `O=C1CNc2cc(Cl)ccc2N1` the value was 99.7%.
For `CCN1C(=O)N(CC)C2C1NC(=S)N2/N=C/C=C/c1cccs1` (configuration not stated) the value was -41.3% (active).

For the origin of these results see PubChem BioAssay (NCI).
